In the supplement of paper PMC8728848:
This excerpt belongs to a sample that is enriched for the strongest signals.

Assays:
Assay in all cases: glycan array binding signal (z-score within array); higher = stronger binding
Details in all cases: glycan notation: IUPAC condensed, linker removed
Fuc(a1-2)Gal(b1-3)GalNAc = molecular target: Fuc(a1-2)Gal(b1-3)GalNAc
In short: (§1)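 The Consortium for Functional Glycomics database supplied 3228 glycan arrays, of which those lacking an available protein sequence were dropped. The binding signal, a within-array Z-score, was averaged across arrays of the same protein sequence and across linkers. Negative scores can be read as non-binding.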

[1] = molecular target: Fuc(a1-2)[Gal(a1-3)]Gal(b1-4)Glc
In short: as §1

[2] = molecular target: Fuc(a1-2)[GalNAc(a1-3)]Gal
In short: as §1

[3] = molecular target: Fuc(a1-2)[GalNAc(b1-3)]Gal
In short: as §1

Fuc(a1-3)GlcNAc = molecular target: Fuc(a1-3)GlcNAc
In short: as §1

Gal(a1-2)Gal = molecular target: Gal(a1-2)Gal
In short: as §1

[4] = molecular target: Gal(b1-3)[Fuc(a1-4)]GlcNAc(b1-3)Gal(b1-4)GlcNAc
In short: as §1

Gal(b1-4)GlcNAc = molecular target: Gal(b1-4)GlcNAc
In short: as §1

[5] = molecular target: Gal(b1-4)GlcNAc(b1-3)Gal(b1-4)Glc
In short: as §1

[6] = molecular target: Gal(b1-4)GlcNAc(b1-3)Gal(b1-4)GlcNAc
In short: as §1

Gal4S6S(b1-4)GlcNAc = molecular target: Gal4S6S(b1-4)GlcNAc
In short: as §1

Gal6S(b1-4)Glc = molecular target: Gal6S(b1-4)Glc
In short: as §1

Gal6S(b1-4)GlcNAc = molecular target: Gal6S(b1-4)GlcNAc
In short: as §1

GlcNAc(b1-3)Gal(b1-4)Glc = molecular target: GlcNAc(b1-3)Gal(b1-4)Glc
In short: as §1

[7] = molecular target: Man(a1-2)Man(a1-3)[Man(a1-2)Man(a1-6)]Man
In short: as §1

[8] = molecular target: Man(a1-2)Man(a1-3)[Man(a1-2)Man(a1-6)]Man(a1-6)[Man(a1-2)Man(a1-2)Man(a1-3)]Man(b1-4)GlcNAc(b1-4)GlcNAc
In short: as §1

[9] = molecular target: Neu5Ac(a2-3)Gal(b1-3)[Neu5Ac(a2-6)]GalNAc
In short: as §1

[10] = molecular target: Neu5Ac(a2-3)Gal(b1-4)GlcNAc(b1-2)Man(a1-3)[Neu5Ac(a2-3)Gal(b1-4)GlcNAc(b1-2)Man(a1-6)]Man(b1-4)GlcNAc(b1-4)GlcNAc
In short: as §1

[11] = molecular target: Neu5Ac(a2-3)Gal(b1-4)GlcNAc(b1-3)Gal(b1-4)GlcNAc(b1-3)Gal(b1-4)GlcNAc
In short: as §1

[12] = molecular target: Neu5Ac(a2-3)Gal(b1-4)[Fuc(a1-3)]GlcNAc
In short: as §1

[13] = molecular target: Neu5Ac(a2-3)Gal(b1-4)[Fuc(a1-3)]GlcNAc(b1-3)Gal(b1-4)GlcNAc
In short: as §1

[14] = molecular target: Neu5Ac(a2-3)Gal(b1-4)[Fuc(a1-3)]GlcNAc(b1-3)Gal(b1-4)[Fuc(a1-3)]GlcNAc(b1-3)Gal(b1-4)[Fuc(a1-3)]GlcNAc
In short: as §1

[15] = molecular target: Neu5Ac(a2-3)Gal6S(b1-4)GlcNAc
In short: as §1

Neu5Ac(a2-3)GalNAc = molecular target: Neu5Ac(a2-3)GalNAc
In short: as §1

[16] = molecular target: Neu5Ac(a2-6)Gal(b1-4)GlcNAc(b1-3)Gal(b1-4)[Fuc(a1-3)]GlcNAc(b1-3)Gal(b1-4)[Fuc(a1-3)]GlcNAc
In short: as §1

[17] = molecular target: Neu5Ac(a2-6)Gal(b1-4)GlcNAc6S
In short: as §1

[18] = molecular target: Neu5Ac(a2-3)Gal(b1-4)[Fuc(a1-3)]GlcNAc(b1-3)GalNAc
In short: as §1

[19] = molecular target: Neu5Ac(a2-3)Gal(b1-4)[Fuc(a1-3)]GlcNAc(b1-6)[Gal(b1-3)]GalNAc
In short: as §1

[20] = molecular target: Neu5Ac(a2-3)Gal(b1-4)[Fuc(a1-3)]GlcNAc(b1-6)[Neu5Ac(a2-3)Gal(b1-3)]GalNAc
In short: as §1

[21] = molecular target: Neu5Ac(a2-3)GalNAc(b1-4)GlcNAc
In short: as §1

[22] = molecular target: Neu5Ac(a2-3)[Neu5Ac(a2-6)]GalNAc
In short: as §1

[23] = molecular target: Neu5Ac(a2-6)Gal(b1-4)GlcNAc
In short: as §1

[24] = molecular target: Neu5Ac(a2-6)Gal(b1-4)GlcNAc(b1-3)Gal(b1-4)GlcNAc(b1-3)Gal(b1-4)GlcNAc
In short: as §1

[25] = molecular target: Neu5Ac(a2-8)Neu5Ac(a2-3)[GalNAc(b1-4)]Gal(b1-4)Glc
In short: as §1

[26] = molecular target: Neu5Ac9Ac(a2-6)Gal(b1-4)GlcNAc
In short: as §1

[27] = molecular target: Neu5Gc(a2-6)Gal(b1-4)GlcNAc
In short: as §1

Binder | glycan array binding signal (z-score) (Fuc(a1-2)Gal(b1-3)GalNAc) | glycan array binding signal (z-score) [1] | glycan array binding signal (z-score) [2] | glycan array binding signal (z-score) [3] | glycan array binding signal (z-score) (Fuc(a1-3)GlcNAc) | glycan array binding signal (z-score) (Gal(a1-2)Gal) | glycan array binding signal (z-score) [4] | glycan array binding signal (z-score) (Gal(b1-4)GlcNAc) | glycan array binding signal (z-score) [5] | glycan array binding signal (z-score) [6] | glycan array binding signal (z-score) (Gal4S6S(b1-4)GlcNAc) | glycan array binding signal (z-score) (Gal6S(b1-4)Glc) | glycan array binding signal (z-score) (Gal6S(b1-4)GlcNAc) | glycan array binding signal (z-score) (GlcNAc(b1-3)Gal(b1-4)Glc) | glycan array binding signal (z-score) [7] | glycan array binding signal (z-score) [8] | glycan array binding signal (z-score) [9] | glycan array binding signal (z-score) [10] | glycan array binding signal (z-score) [11] | glycan array binding signal (z-score) [12] | glycan array binding signal (z-score) [13] | glycan array binding signal (z-score) [14] | glycan array binding signal (z-score) [15] | glycan array binding signal (z-score) (Neu5Ac(a2-3)GalNAc) | glycan array binding signal (z-score) [16] | glycan array binding signal (z-score) [17] | glycan array binding signal (z-score) [18] | glycan array binding signal (z-score) [19] | glycan array binding signal (z-score) [20] | glycan array binding signal (z-score) [21] | glycan array binding signal (z-score) [22] | glycan array binding signal (z-score) [23] | glycan array binding signal (z-score) [24] | glycan array binding signal (z-score) [25] | glycan array binding signal (z-score) [26] | glycan array binding signal (z-score) [27]
F4 (Escherichia coli), A0A6L9DDF0 (protein) MKKTLIALALAASAVSGMAHAWTSGDFNGTVDIGGSIDATNYRQKWEWEVGTGLNGFYNALSELTNNDTKLTITVTGNKPILLGRTKEAFVTPTAGGWGGIPQIAFTDYKGAPVELKNPDGETNKGLAYFVLPMKNADGTEAGSVRVNASYAGAVVEKTSDSSAKLFSAYAGEVIRIFNGGLPVNVTQSELQSGVAAADRTALFGSLGKADLVAQFQAVIPGATVTDGTSSEHCTMRLLASAAYALGIADGQTIEATFNQAVTTSTQWSAPLNVAITYY | -0.145 | -0.191 | -0.144 | -0.33 | -0.164 | -0.128 | -0.232 | -0.137 | -0.276 | -0.397 | 0.285 | -0.213 | 1.48 | 8.86 | 0.052 | -0.311 | -0.291 | -0.209 | -0.282 | 2.09 | -0.176 | -0.185 | -0.21 | -0.397 | 2.24 | -0.382 |  |  |  |  |  |  |  |  |  | 
SAG3 (Toxoplasma gondii), Q9BJ39 (protein) MQLWRRRAAGPASLGRQSLPLGCFFAAFGLCVLSAILGTGERGLFVAAGNSRRKITYFGTLTQKAPNWYRCSSTRAKEEVVGHVTLNKEHPDMTIECVDDGLGGEFLPLEGARSSYPRVCHIDAKDQDDCERNRGFLTDYIPGAKQYWYKIEKVEQNGEQSVLYKFTVPWILLPPAKQRYKVGCRYPNHEYCFVEVTVEPTPPMVEGKRVTCGYSESGPVNLEVDLSKNANFIEIRCGEQHHPQPSTYTLQYCSGDSVDPQKCSPQSLTNIFYDYSSSWWKGKLNGPDGATLTIPPGGFPEEDKSFLVGCSLTVDGPPFCNVKVRVAGNPRKWERGGGGHPGSGGLQPGTDGETQAGTGSSAGASSRMASVALAFLLGLLVHVAA |  |  |  |  |  |  |  |  |  |  |  |  |  |  |  |  |  |  |  |  |  |  |  |  |  |  | 16 | 3.05 | 2.02 | -0.469 | -0.226 | -0.372 | -0.049 | 2.27 | 0.292 | -0.387
